Source: PubChem BioAssay (Broad Institute)
The full list was thinned out, with hits kept by preference.
BL2 CD40 inh – CD40 pathway inhibition in BL2 cells. 83,000 compounds, 0.94% hits. inhibition, % at 10 µM. BL2 NF-kB luciferase reporter, CD40L-induced, 4 h;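 active means mean inhibition of at least 50% with a set share of replicates also reaching that level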
Hits are given with their value; i = inactive.

SMILES	BL2 CD40 inh
CCC(=O)N1Cc2cc(C(=O)NCCOC)nc(-c3cccc(-c4ccc(C#N)cc4)c3)c2[C@@H]1CCO	i
CCN1C(=O)c2ccccc2Sc2ccc(C(=O)NCCCN3CCCCC3)cc21	i
CN(C)CCCCOc1ccc(F)cc1	i
Cc1nn(-c2ccccc2)nc1-c1nnc(-c2cccc3ccccc23)o1	i
COc1ccc(C#Cc2ccc([C@@H]3[C@H]4CN(C(=O)c5ccncc5)CCCCN4[C@H]3CO)cc2)cc1	i
C[C@@H]1CCCCO[C@@H](CN(C)C(=O)Nc2ccc3c(c2)OCO3)[C@H](C)CN([C@H](C)CO)C(=O)c2cc(NS(=O)(=O)c3ccc(F)cc3)ccc2O1	i
Cn1nc(C(=O)NNC(=O)c2ccc(Cl)cc2)ccc1=O	i
CN(C)C(=O)c1cccc(-c2ccccc2[C@H]2[C@@H](C#N)N(C(=O)C3CC3)[C@@H]2CO)c1	i
COCC(=O)N1[C@H](CO)[C@H](c2ccccc2-c2ccccc2)[C@@H]1C#N	i
C[C@H](CO)N1C[C@H](C)[C@@H](CN(C)Cc2ccc3cccnc3c2)OCc2cn(nn2)CCCC1=O	i
Nc1c(C(=O)N2CCCC2)sc2nc3c(cc12)CCCCCC3	i
CS(=O)(=O)Nc1ccc2c(c1)[C@@H]1C[C@@H](CC(=O)NCc3cc(F)ccc3F)O[C@H](CO)[C@@H]1O2	i
Cc1cc(C)nc(NC(N)=NCCc2c[nH]c3ccccc23)n1	66.1
CCOC(=O)c1sc2ccccc2c1OC(=O)c1ccccc1OC	64.2
O=C(Nc1cccc(Cl)c1)N[C@H]1CC[C@@H](CCn2cc(Cc3ccccc3)nn2)O[C@H]1CO	i
CN(C)/C=N/c1ncc(C(=O)c2ccc3ccccc3c2)s1	i
O=C(NCCN1CCOCC1)c1cccc(S(=O)(=O)N2CCCC2)c1	i
Oc1ccc2ccccc2c1CNc1ccccc1	i
Cc1cc(C)nc(Sc2ncnc(N)c2[N+](=O)[O-])n1	82
C[C@H](CO)N1C[C@H](C)[C@H](CN(C)C(=O)c2cnccn2)Oc2cc(C#CCC3CCCC3)ccc2S1(=O)=O	i
COc1ccc(-c2ccc3c(c2)[C@@H]2[C@@H](CCN2C(=O)C2CCC2)[C@H](CO)N3C)cc1	58
Cc1nc(C)c(C(=O)Nc2ncc([N+](=O)[O-])s2)o1	68.6
CCC(=O)N1[C@@H]2Cn3c(cccc3=O)[C@H]1[C@@H](C(=O)NC1CCCC1)[C@@H]2CO	i
C/C=C/c1ccccc1[C@@H]1[C@@H](C#N)N(C(=O)CN2CCOCC2)[C@H]1CO	i
C[C@H](CO)N1C[C@H](C)[C@@H](CN(C)S(=O)(=O)CC(F)(F)F)OCc2ccccc2-c2c(n(C)c3ccccc23)C1=O	i
SMILES	BL2 CD40 inh
COc1ccc(NC(=O)N2C[C@@H]3N[C@H](C2)C3c2ccc(-c3cccc(F)c3)cc2)cc1 (some centres undefined)	i
c1ccc(-c2nnc3n2N=C(c2ccc4c(c2)OCO4)CS3)nc1	i
O=C(Nc1cc(F)ccc1F)N1CC(=O)N2[C@H](C1)[C@@H](c1ccc(C#CC3CCCC3)cc1)[C@@H]2CO	i
COc1ccc(C#Cc2ccc([C@@H]3[C@H](CO)N4CCCCN(C(=O)c5ccncc5)C[C@@H]34)cc2)cc1	i
O=C(Cc1cccnc1)N1CC(=O)N2[C@H](C1)[C@@H](c1ccc(C3=CCCCC3)cc1)[C@@H]2CO	i
Cc1ccccc1N1CCN(S(=O)(=O)CC23CCC(C[C@@H]2NC(=O)[C@@H](N)CCS(C)(=O)=O)C3(C)C)CC1 (some centres undefined)	i
CCCCCCCCNc1ncnc2ccccc12	i
CC(C)C1CC(N(C)C)=CC(=S)N1 (centres undefined)	30
CN([NH2+][O-])c1cc(O)ccc1O	i
COCc1cc(CN2CCCC2)c(O)c2ncccc12	i
C[C@@H]1C[C@H]2[C@@H]3C[C@H](F)C4=CC(=O)C=C[C@]4(C)[C@@]3(F)[C@@H](O)C[C@]2(C)[C@@]1(O)C(=O)COC(=O)C(C)(C)C	i
Cc1cc(C(=O)Nc2c(C)n(C)n(-c3ccccc3)c2=O)c(C)o1	i
Cc1cc(C(=O)N2CCC(C(=O)O)CC2)c(C)o1	i
COc1ccc2[nH]c(=O)c3c(c2c1)OC(C)(C)C=C3	38
O=C(Cc1ccccn1)N1CC[C@@H]2[C@H]1c1cc(-c3cccc(F)c3)ccc1N[C@@H]2CO	i
C[C@@H]1CN([C@@H](C)CO)C(=O)c2c(c3ccccc3n2C)-c2ccccc2CO[C@H]1CN(C)S(=O)(=O)c1ccccc1	i
O=C(NCCc1ccncc1)[C@@H]1[C@@H](CO)[C@@H]2Cn3c(ccc(-c4ccncc4)c3=O)[C@H]1N2	i
COCC(=O)N1[C@H](CO)[C@H](c2ccccc2-c2cccc(OC)c2)[C@@H]1C#N	i
Cc1ccc(C(=O)Nc2nc3ccccc3n2CCN2CCCC2)cc1	i
CCCn1c(NC(=O)c2cccc(S(=O)(=O)N3CCCC3)c2)nc2ccccc21	90
Nc1ccc2nc(N3CCOCC3)sc2c1	i
C[C@@H]1CN([C@H](C)CO)C(=O)c2cc(C#CC3(O)CCCC3)cnc2O[C@@H]1CN(C)S(=O)(=O)c1ccccc1	i
C[C@@H](NC(=O)[C@@H]1[C@@H](CO)[C@@H]2Cn3c(cccc3=O)[C@H]1N2Cc1ccncc1)c1ccccc1	i
O=C(O)c1cc(-c2ccccc2)nc2ccccc12	i
Cc1ccnc(NC(=O)c2ccc3c(c2)C(=O)N(CC2CCCO2)C3=O)c1 (centres undefined)	i
SMILES	BL2 CD40 inh
NC1=CC(=O)C(=O)c2ccccc21	i
COc1ccc(-c2ccccc2[C@H]2[C@@H](CO)N(C(=O)C3CCOCC3)[C@H]2C#N)cc1	i
Cc1nc(-c2ccc(F)cc2)c(CC(=O)N(C)CC(=O)Nc2ccccc2Br)s1	i
O=C(NC1=NCCS1)c1ccc(N2CCCC2=O)cc1	i
CS(=O)(=O)N1[C@H](CO)[C@@H](c2ccc(C#Cc3cccc(F)c3)cc2)[C@@H]1C#N	i
O=S(c1ccccc1O)S(=O)c1ccccc1O (centres undefined)	82
CC(C)NC(=O)N1[C@@H]2CN(CC(F)(F)F)C[C@H]1C2c1ccccc1 (some centres undefined)	i
Cc1ccc(S(=O)(=O)N2CCCC2CNC(=O)c2ccccc2)cc1 (centres undefined)	i
Cn1cnnc1SCc1ccc(-c2ccc(Br)cc2)o1	80
COc1ccc(S(=O)(=O)N(C)C[C@H]2OCc3ccccc3-c3c(n(C)c4ccccc34)C(=O)N([C@@H](C)CO)C[C@H]2C)cc1	i
CC(=O)N(C)C[C@H]1Oc2ccc(NC(=O)NC(C)C)cc2C(=O)N(C)C[C@H]1C	i
Cc1ccc(-c2cc(C(=O)N(C)CC(=O)Nc3ccccc3Br)c3ccccc3n2)o1	55
CCn1c2ccccc2nc2cc3c(cc21)c(Cl)c(=O)c1ccccc13	90
CC(C)(C)N1CC(c2nc3ccccc3n2Cc2ccccc2)CC1=O (centres undefined)	i
C[C@H](CO)N1C[C@H](C)[C@H](CN(C)Cc2ccc(C(=O)Nc3ccccc3N)cc2)OCc2cnnn2CCCC1=O	i
CCCNC(=O)C[C@H]1CC[C@@H]2[C@@H](COc3ccc(NC(=O)NCCC)cc3C(=O)N2C)O1	i
O=C(C[C@@H]1C[C@@H]2c3cc(NC(=O)Nc4ccc(F)cc4)ccc3O[C@@H]2[C@H](CO)O1)NC1CCCC1	i
COc1cc(N(C)C)ccc1C=c1c2ccccc2n2c1cc(-c1ccccc1)[n+]2C	101
